Test [1] in a line: growth inhibition of DIPG glioma cells, dose response, cell-based, SU-DIPG-XVII, MIPE5.0, CellTiter-Glo, qHTS (AID 1347060).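 On AC50: cells exposed to compound for 48 hours before viability readout.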 Conditions: SU-DIPG-XVII viability, CellTiter-Glo ATP luminescence. Background: ATP-based viability assays read luminescence as a measure of living cells.
Test [2] can be described thus: viability loss in pontine glioma line – cell-based, SU-DIPG-XXV, MIPE5.0, CellTiter-Glo, qHTS, dose response (AID 1347065).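 Further: cells exposed to compound for 48 hours before ATP readout.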 Conditions: CellTiter-Glo ATP luminescence.
A short description of test [3]: JHH-DIPG-1 glioma cell viability, MIPE5.0 library, CellTiter-Glo luminescence, qHTS (AID 1347067).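 Further: cells exposed to compound for 48 hours before readout.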 Conditions: JHH-DIPG-1 glioma viability, CellTiter-Glo ATP luminescence.
A short description of test [4]: SU-DIPG-XXV glioma cell viability, MIPE5.0 library, qHTS (AID 1347068; cut-off not given, nearly all actives have IC50 up to about 30 µM;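 on IC50: cells exposed to compound for 48 hours before viability readout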). (In general: Quantitative high-throughput screening tests each substance at several concentrations.)
Test [5] is described as follows: sensitizers of A549 cells to miR-34 induction, primary screen, imaging, A549 dox-inducible miR-34, nuclei and caspase counts (AID 1347080;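 active means compounds whose cell count with miR-34 switched on is under 0.7 times the count with it off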). The note with it: A549 miR-34 inducible, Hoechst nuclei count, 48 h.
Test [6] in a line: survival rescue of mitochondrial mutant cells in low glucose, primary screen, MELAS cybrids, Rieske KO mouse fibroblasts, CellTiter-Glo (AID 1508586;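 active means mean z-score across replicates of 1.96 or higher in either the MELAS or the Rieske mutant cell line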;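 further: z relative to plate mean and SD of compound and empty wells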).

SMILES strings stand for the structures. Records with an inconclusive call do not appear. The source made the active and inactive calls. Unless noted, cut-off not given; nearly all actives show AC50 up to about 26 µM.

The term AC50 denotes the concentration at which the activity in the assay is half-maximal. One may read the IC50 as the concentration that gives 50% inhibition.

As for `C=CC(=O)Nc1cccc(Nc2nc(Nc3ccc(Oc4ccnc(C(=O)NC)c4)cc3)ncc2F)c1`, the AC50 in test [1] is 10.5 µM (active); in test [2], 7.42 µM (active); in test [3], 14.8 µM (active). Besides, the IC50 in test [4] is 13.2 µM (active). Further, the fold change in test [5] (stronger effect = lower value, cell number ratio, induced over uninduced) was 0.924 (inactive); in test [5] (measured here: relative caspase fold change +Dox/-Dox), 0.336. Besides, the cell count in test [5] (measured here: total cells with miR-34 induction, stronger effect = lower value) was found to be 4090; in test [5] (measured here: total cells without miR-34 induction) it was 4430. Moreover, the z-score in test [6] (MELAS cybrid survival, CellTiter-Glo 48 h, stronger effect = higher value) was 1.34 (inactive); in test [6] (Rieske KO mouse fibroblast survival, CellTiter-Glo 72 h), 1.7.
`N#Cc1cc2cc(CN3CCC(Nc4ncnc5sc(CC(F)(F)F)cc45)CC3)c(O)cc2n1Cc1cn[nH]c1`: the AC50 in test [1] is 29.5 µM (active). For the same compound, in test [4], the IC50 was 20.9 µM (active).
For the compound `CC[C@@]1(O)C(=O)OCc2c1cc1n(c2=O)Cc2c-1nc1ccccc1c2CCNC(C)C`, the AC50 in test [1] is 0.00742 µM (active). The result in test [4] was inactive.
As for `COc1cc2c3c(n(CCCN4CCOCC4)c(=O)c2cc1OC)-c1cc2c(cc1C3=O)OCO2`, the AC50 in test [1] was 0.0417 µM (active); in test [3], 8.33 µM (active). For the same compound, in test [4], the result was inactive.
The matching figures for `NS(=O)(=O)c1ccc(Cc2c(-c3cccc(-c4ccccc4)c3)nn(-c3nc(C(=O)O)cs3)c2CC2CC2)cc1`: 23.5 µM (active), 20.9 µM (active) and “inactive”.
With `C[C@@H]1CC(=O)Nc2cccc(-c3ccc4c(c3)c(-c3cnn(C)c3)nn4C)c2N1`, the compound was classed as inactive in test [1] and in test [4].
Take `Cn1ncnc1[C@H]1c2n[nH]c(=O)c3cc(F)cc(c23)N[C@@H]1c1ccc(F)cc1`: the concentration at half-maximal activity (AC50) in test [1] is 0.742 µM (active). Moreover, the outcome in test [3] and in test [4] was inactive.
With `CCS(=O)(=O)N1CCC(C(C)n2c(C)c(C(=O)NCc3c(OC)cc(C)[nH]c3=O)c3ccccc32)CC1` (configuration not stated), the compound was called inactive in test [1], in test [3] and in test [4].
As for `COc1cc(C(N)=O)ccc1NC(=O)[C@@H]1N[C@@H](CC(C)(C)C)[C@@]2(C(=O)Nc3cc(Cl)ccc32)[C@H]1c1cccc(Cl)c1F`, the AC50 in test [1] and in test [3] was 23.5 µM (active) in each case. Moreover, the concentration for half-maximal inhibition (IC50) in test [4] was 16.6 µM (active).
Take `Cc1nc2cccc(N)c2c(=O)n1C1CCC(=O)NC1=O` (configuration not stated): the call in test [1], in test [3] and in test [4] was inactive.
As for `NC(=O)C1=C(O)[C@@]2(O)C(=O)C3=C(O)c4c(O)cccc4C[C@H]3C[C@H]2CC1=O`, the AC50 in test [1] was 18.6 µM (active); in test [3], 14.8 µM (active). Further, the call in test [4] was inactive.
